# Measured values as given in PubChem BioAssay AID2685 (National Center for Advancing Translational Sciences (NCATS), 2010).
# Among all 320,000 compounds or so, about 2,100 (0.66%) were called active. About 53% were inconclusive and are not listed. Calls come from the whole dose curve; as a rule, active = well fitted inhibition curve with a large enough effect in the signal ratio, with a control signal flat (not every such curve was filed as active); inconclusive = small, poorly fitted or top-dose-only effect, or effect the other way, or a change in a side signal; inactive = flat fitted curve, though single readings scatter; the % refers to the signal ratio. What follows is part of a selection rich in actives, with near analogues and random picks from the rest.
# Assay: qHTS Assay for Lipid Storage Modulators in Drosophila S3 Cells;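 for cell number change: cells counted by Cell Tracker Red CMTPX staining in the red channel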
# Conditions: BODIPY lipid droplet fluorescence, 18-24 h, cells fed with added oleic acid; cell number change: measured here: cell count max response; series mostly up to 46.1 µM
# In short: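 Drosophila S3 cells loaded with oleic acid (400 uM, as added) and compounds at several concentrations; lipid droplets imaged by 488-nm laser-scanning cytometry, 500–530 nm intensity and object ratio to cell channel. Percent activity normalized to 20 uM Triacsin C.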
# Potency is the fitted concentration of half-maximal effect.
SMILES,Potency,cell number change [%]
Nc1cc(C(=O)OCC(=O)N2CCCC2=O)ccc1Cl,inactive,–
CCOC(=O)C1(Cc2ccccc2)CCN(Cc2cn[nH]c2-c2ccccc2)CC1,inactive,4.32
O=C(Nc1cccc(F)c1)NC1CCCCCCC1,14.6 µM (active),14.2
CCOC(=O)c1ccccc1OC(=O)CS(=O)c1ccccc1[N+](=O)[O-] (stereo unspecified),inactive,-21.3
O=C(c1c[nH]c(C(=O)C(Cl)(Cl)Cl)c1)c1ccccc1Br,inactive,7.04
Cc1ccc(C(=O)Nc2cc3c(cc2N2CCCCC2)n(C)c(=O)n3C)cc1,inactive,-8.73
COc1ccc([C@H]2CC(=O)C=C(c3ccc(C)c(F)c3)C2)cc1,inactive,-9.27
Cc1cccn2c(=O)c3cc(C(N)=S)c(=N)n(CCCOC(C)C)c3nc12,9.2 µM (active),3.82
Cc1ccc(S(=O)(=O)NNC(=O)CCC(=O)Nc2ccccc2)cc1,inactive,20.4
CCOC(=O)C1=C(C)N=c2s/c(=C\c3ccc(OCC(=O)O)c(OC)c3)c(=O)n2C1c1ccc(OC)cc1 (stereo unspecified),inactive,8.11
COc1ccc(CN2CCC(C)CC2)cc1OCc1ccccc1,inactive,4.43
N=c1c(S(=O)(=O)c2ccc(Br)cc2)cc2c(=O)n3ccccc3nc2n1C1CCCCC1,inactive,2.36
CCOC(=O)NC(O)C(=O)c1ccc(F)cc1 (stereo unspecified),inactive,–
Cc1ccc(S(=O)(=O)CC(=O)Nc2ncc([N+](=O)[O-])s2)cc1,inactive,-14.4
O=C(N/N=C/c1cn(-c2ccccc2)nc1-c1ccccc1)c1ccco1,inactive,–
O=C(COC(=O)c1ccccn1)Nc1c(Cl)cccc1Cl,16.4 µM (active),-5.33
Cc1nc2oc3ccc(F)cc3c(=O)c2cc1C(=O)O,inactive,9.45
O=C(NNC(=O)C1CC1)c1cc(Cl)nc2ccccc12,inactive,13.7
COc1cc(/C=C/C(=O)OCC(=O)c2c[nH]c3ccccc23)ccc1OC(F)F,inactive,-14.2
O=C1Nc2ccc(Cl)cc2C(C#CC2CC2)(C(F)(F)F)O1 (stereo unspecified),9.2 µM (active),-25.6
O=C(COC(=O)c1cccc(S(=O)(=O)N2CCOCC2)c1)Nc1ccc(Cl)cn1,inactive,-3.5
CCOC(=O)[C@@H]1[C@H]2COc3ccccc3[C@@H]2N2C(=O)N(c3ccc(F)cc3)C(=O)[C@@]12C,inactive,-1.5
Cc1ccc(S(=O)(=O)N2CCN(C(=O)CNC(=O)c3sc4ccccc4c3Cl)CC2)cc1,inactive,–
CCOC(=O)c1sc(NC(=O)c2ccccc2OCC)nc1C,inactive,6.73
Cc1nc(C)c(C(=O)OCC(=O)NCc2ccccc2)s1,1.16 µM (active),2.69
CCCCN(C(=O)c1ccccc1OCc1ccc(F)cc1)c1c(N)n(CCC)c(=O)[nH]c1=O,inactive,-14.3
CC(C)CNC(=O)C1CC(=O)OC12CCCCC2 (stereo unspecified),inactive,–

SMILES,Potency,cell number change [%]
CN(C)c1ccc(C=NCCC2(c3ccccc3)CCOC(C)(C)C2)cc1 (stereo unspecified),inactive,-6.59
CCOC(=O)C(C)(C)N(Cc1ccc(Cl)cc1)S(=O)(=O)c1ccc(Cl)c([N+](=O)[O-])c1,inactive,5.39
Cc1ccc(NS(=O)(=O)c2cccc(C(=O)NCC(c3ccco3)N3CCCC3)c2)cc1 (stereo unspecified),inactive,-2.68
N=c1c(C(=O)NCc2ccco2)cc2c(=O)n3ccccc3nc2n1Cc1ccccc1,inactive,-4.14
C=CCSc1nc(C)cc2c1C(=O)OC2,inactive,-10
Cc1cccc(NC(=O)NNC(=O)c2ccc(C)c([N+](=O)[O-])c2)c1,inactive,11.9
CC(=O)Oc1ccc(C(=O)Nc2ccc(S(=O)(=O)N3CCOCC3)cc2)cc1,inactive,-28
Cc1ccc(-c2csc3nc[nH]c(=O)c23)cc1C,inactive,-18.4
COc1ccc(CCNC(=O)CCCN2C(=O)c3ccccc3C2=O)cc1OC,inactive,10.1
CCOC(=O)N1CCN(S(=O)(=O)N2CCCC(C(=O)NCCc3ccc(OC)c(OC)c3)C2)CC1 (stereo unspecified),inactive,-20.2
Cc1cc(-c2ccc(Cl)cc2Cl)c(C#N)c(=O)[nH]1,inactive,–
CC(=O)Nc1cccc(C(=O)NCCc2ccco2)c1,inactive,7.92
Cc1cc(Cl)c2oc(C(=O)N(C)CC3CCOCC3)c(C)c2c1,inactive,-6.12
COc1ccc(C(=O)N2CCc3cc(OC)c(OC)cc3C2)cc1OC,inactive,-23.8
CC(C)CN=C(NS(=O)(=O)c1ccccc1)C(Cl)(Cl)Cl,18.4 µM (active),–
CCS(=O)(=O)CCSc1nc(C)cc(C)c1C#N,inactive,5.68
O=C(Nc1nc2ccc(F)cc2s1)c1ccc(N2CCCC2=O)cc1,inactive,-14.4
COc1ccc(S(=O)(=O)Oc2ccccc2C(=S)N2CCOCC2)cc1,1.46 µM (active),-29.9
O=C(CN1CCN(Cc2ccccc2Cl)CC1)N/N=C/c1cccs1,inactive,19.5
c1ccc(-c2nnc(-c3ccccc3)o2)cc1,inactive,0.828
Cc1cccc(-n2c(SCc3cc(=O)n4ccsc4n3)nc3ccccc32)c1,14.6 µM (active),-9.74
COc1ccc(C(=O)NCC(=O)NCCc2c[nH]c3ccccc23)cc1OC,inactive,7.36
O=C(NCCCN1CCCCC1)C1CCN(c2ncnc3c2nc2n3CCCCC2)CC1,inactive,15.5
COCCNS(=O)(=O)c1ccc(F)c(OC)c1,20.6 µM (active),2.25
Cc1ccc(CNC(=O)CN2C(=O)c3ccccc3S2(=O)=O)cc1,inactive,20.7
COC(=O)Cc1c(C)nc2nc(NCc3cccc([N+](=O)[O-])c3)[nH]n2c1=O,inactive,22.4
Cc1[nH]c(C)c(S(=O)(=O)NCCc2ccccc2)c1C(=O)N1CCCCC1,11.6 µM (active),-13.9
